Hits are enriched below; roughly 1.2% of the tested compounds scored in any of these assays.
RGS7-Gao reg – RGS7-Galphao binding modulators, primary screen, biochemical, multiplexed bead flow cytometry; actives lie on both sides; binding response (% of control), % at 10 µM; hit rate 0.35% among 220,000; in the data active = binding response below about 49% or above about 150%; inconclusive = no clear call, values can overlap the other calls; inactive = in between;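 also: fluorescent Galphao held in activated GDP-AlF4 state binding bead-coupled RGS7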
Target sequence (P09471 whole entry, looked up): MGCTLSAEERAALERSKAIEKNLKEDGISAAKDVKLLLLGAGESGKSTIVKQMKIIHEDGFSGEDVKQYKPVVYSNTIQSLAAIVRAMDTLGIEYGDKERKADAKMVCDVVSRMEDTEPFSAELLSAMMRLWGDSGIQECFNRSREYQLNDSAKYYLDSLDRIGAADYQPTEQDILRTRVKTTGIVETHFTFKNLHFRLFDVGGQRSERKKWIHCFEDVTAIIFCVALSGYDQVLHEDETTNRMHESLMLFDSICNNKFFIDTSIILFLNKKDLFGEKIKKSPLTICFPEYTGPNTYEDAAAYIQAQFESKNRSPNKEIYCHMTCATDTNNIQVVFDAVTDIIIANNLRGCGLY
Avidin bead fluor – green autofluorescence of compounds with avidin beads – biophysical, 488/530 nm, flow cytometry, artefact control, profiling panel. AID 1775, 2009. fluorescence (KMESF) at 10 µM. hit rate 0.38% among 220,000. compound fluorescence 488/530 nm; active compounds read high; in the data active = fluorescence above about 47
RGS4-Gao reg – modulators of RGS4 binding to Galphao, primary screen, biochemical, multiplexed bead flow cytometry. binding response (% of control), % at 10 µM. AID 1415, 2008. actives lie on both sides. Guanine nucleotide-binding protein G(o) subunit alpha (Homo sapiens), P09471. hit rate 0.33% among 220,000; in the data active = binding response below about 49% or above about 150%; inactive = in between;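 also: fluorescent Galphao activated with aluminum fluoride binding bead-coupled RGS4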
RGS8-Gao – RGS8-Galphao binding modulators, primary screen, biochemical, multiplexed bead flow cytometry | Guanine nucleotide-binding protein G(o) subunit alpha (Homo sapiens), P09471 | actives lie on both sides | response (percent of control binding), % at 10 µM | hit rate 0.34% among 220,000 | AID 1423, 2008; in the data active = response below about 60% or above about 140%; inactive = in between;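 also: Galphao activated as the GDP aluminium fluoride complex binding bead-coupled RGS8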
RGS16-Gao HTS – modulators of RGS16 binding to Galphao, primary screen, biochemical, human proteins, multiplexed bead flow cytometry; bead-based flow cytometry RGS16-Galphao binding, fluorescence; actives lie on both sides; binding response (% of control), % at 10 µM; hit rate 0.38% among 220,000;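 also: Galphao activated by GDP with aluminum fluoride before binding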
GSH bead fluor – compound fluorescence on glutathione beads, profiling panel, artefact control, biophysical, 488/530 nm, flow cytometry; GSH beads flow cytometry, compound fluorescence 488/530 nm; active compounds read high; fluorescence (KMESF) at 10 µM; hit rate 0.25% among 190,000; in the data active = fluorescence above about 89;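 also: glutathione beads carrying GST-tagged Bcl family fusion proteins plus one bare bead set; values are compound well signal with DMSO vehicle wells as background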
RGS4-Gao HTS – modulators of RGS–Galpha-o binding, primary screen, biochemical, multiplexed beads, flow cytometry, RGS4/7/8/16/19. shares compounds with RGS16-Gao HTS. multiplexed bead flow cytometry. RGS4–Galpha-o binding response, % at 10 µM. hit rate 99% among 1,600;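 also: fluorescently labeled Galpha-o bound to GDP with aluminium fluoride binding biotinylated RGS beads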
Biotin-avidin – disruption of biotin probe capture by avidin, counter-screen for RGS protein interaction modulators, biochemical, flow cytometry, bead-based. shares compounds with RGS16-Gao HTS. streptavidin beads, fluorescein-biotin binding. inhibition, % at 10 µM. 1,700 tested, under 10 active. AID 1783, 2009;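 active = inhibition above 50%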;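 also: median green fluorescence of gated singlet beads compared with DMSO control wells; 0% = DMSO wells and 100% = complete loss of bead fluorescence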
RGS8-Gao confirm – RGS8-Galphao binding modulators, confirmation, biochemical, multiplexed bead flow cytometry, single concentration | shares compounds with RGS16-Gao HTS | bead-based flow cytometry RGS8-Galphao binding, fluorescence; actives lie on both sides | binding response (% of control), % at 10 µM | hit rate 3% among 1,700 | AID 1836, 2009; in the data active = binding response below about 72% or above about 130%; inactive = in between;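 also: Galphao activated as GDP AlF4 complex before binding bead RGS8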
RGS7-Gao single – RGS7-Galphao binding modulators, confirmation, biochemical, multiplexed bead flow cytometry, single concentration; bead-based flow cytometry RGS7-Galphao binding; actives lie on both sides; hit rate 7.8% among 1,700; shares compounds with RGS16-Gao HTS; AID 1837, 2009; response (percent of control binding), % at 10 µM; in the data active = response below about 75% or above about 130%; inactive = in between;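 also: fluorescent Galphao activated with GDP and aluminum fluoride binding bead-coupled RGS7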
RGS16-Gao conf – modulators of RGS16-Galphao protein binding, confirmation, biochemical, single concentration, multiplexed bead flow cytometry; hit rate 4% among 1,700; AID 1838, 2009; shares compounds with RGS16-Gao HTS; bead-based flow cytometry; actives lie on both sides; response (% of control binding), % at 10 µM; in the data active = response below about 74% or above about 130%; inactive = in between;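 also: Galphao activated as the GDP aluminium fluoride complex binding bead-coupled RGS16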
RGS4-Gao single – modulators of RGS4-Galphao protein binding, confirmation, biochemical, single concentration, multiplexed bead flow cytometry | shares compounds with RGS16-Gao HTS | actives lie on both sides | binding response (% of control), % at 10 µM | hit rate 4% among 1,700; in the data active = binding response below about 74% or above about 130%; inactive = in between
RGS19-Gao single – regulators of RGS19-Galphao binding, confirmation, biochemical, single point, multiplexed bead flow cytometry. hit rate 5% among 1,700. shares compounds with RGS16-Gao HTS. bead-based flow cytometry RGS19-Galphao binding; actives lie on both sides. response (percent of control binding), % at 10 µM; in the data active = response below about 50% or above about 160%; inactive = in between;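 also: 100% = no compound control and 0% = blank background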
* marks the source's active call; other numbers are inactive results; u = inconclusive; x = no result given; [ ] = dose if it differs, or a comment. Unless noted, no rule for the calls is given here.

SMILES	RGS7-Gao reg	Avidin bead fluor	RGS4-Gao reg	RGS8-Gao	RGS16-Gao HTS	GSH bead fluor	RGS4-Gao HTS	Biotin-avidin	RGS8-Gao confirm	RGS7-Gao single	RGS16-Gao conf	RGS4-Gao single	RGS19-Gao single
Cc1nonc1C1CCCN1Cc1cn[nH]c1-c1ccc(-c2ccccc2)cc1 (configuration not stated)	103	6	98	101	126	17	x	x	x	x	x	x	x
COC(=O)/C=C1/S/C(=N/NC(=O)c2ccc(Cl)cc2Cl)NC1=O	u	6	109	105	114	x	x	x	x	x	x	x	x
COc1ccc(NC(=S)N2CCN(CCN3C(=O)c4cccc5cccc(c45)C3=O)CC2)cc1	u	10	104	101	102	14	x	x	x	x	x	x	x
CCn1c2ccccc2c2cc(NC(=O)CSc3nnnn3-c3ccccc3)ccc21	x	x	x	x	x	46	x	-3	102	100	100	99	86
Cc1cc(C)nc(NC(=O)C2c3ccccc3Oc3ccccc32)n1	100	11	103	101	106	11	x	x	x	x	x	x	x
O=C(Nc1ccc([N+](=O)[O-])cc1)Nc1ccc(Cl)cc1F	-4.6*	-2	11*	4.4*	-52	24	x	0	100	102	102	99	102
O=C(NC(Cc1ccccc1)C(=O)NCc1ccccn1)c1ccco1 (configuration not stated)	x	x	x	x	x	29	x	-1	100	100	101	101	81
CCOC(=O)c1[nH]c2cc(OC)c(OC)cc2c1NC(=O)CCN1CCSCC1	u	0	17*	21*	9.8*	x	x	-2	95	90	95	95	85
COc1cccc2cc(C(C)=O)oc12	96	8	100	97	112	20	x	x	x	x	x	x	x
CN=C1c2cc3c(Br)c(OC)ccc3n2CCN1C	128	16	152*[activator]	97	153	8	x	-1	104	95	105	99	96
O=C(Nc1nc(-c2ccccc2)c(C(=O)c2ccccc2)s1)c1ccc(S(=O)(=O)N2CCCC2)cc1	381*[activator]	172*	297*[activator]	135	349*[activator]	64	x	1	104	101	101	103	91
CC(=O)Oc1ccc2nc(CN3C(=O)c4ccc([N+](=O)[O-])cc4C3=O)oc(=O)c2c1	102	10	96	100	101	13	x	x	x	x	x	x	x

High-throughput results (PubChem BioAssay)
